Source: PubChem (National Center for Advancing Translational Sciences (NCATS))
The list is not random: actives were taken first. Their share in the collection is about 4.6%.
TRHR ag – qHTS for Small Molecule Agonists and Allosteric Enhancers of Human TRH Receptor: Primary Screen for Agonists; Thyrotropin-releasing hormone receptor (Homo sapiens), P34981; TRHR cells, calcium flux fluo-8, FDSS agonist mode; activation, % at 2 µM; 360,000 compounds, 0.18% hits; note: 0% is about no effect
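Agonist-mode FDSS calcium read (Ex 480/Em 530, 1 s cycles) in 1536-well TRHR cells with fluo-8 dye, after 10-cycle baseline and 23 nL compound addition; TRH at EC20 (10 nM final) added afterwards for the enhancer phase.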
D1 agonist – Allosteric Agonists of the Human D1 Dopamine Receptor: qHTS; D(1A) dopamine receptor (Homo sapiens), P21728; 360,000 compounds, 1% hits; HEK293 T-REx D1 cells, calcium flux, agonist mode; activation, % at 2 µM; AID 504660, 2011; note: 0% is about no effect
Target sequence (P21728 whole entry, looked up): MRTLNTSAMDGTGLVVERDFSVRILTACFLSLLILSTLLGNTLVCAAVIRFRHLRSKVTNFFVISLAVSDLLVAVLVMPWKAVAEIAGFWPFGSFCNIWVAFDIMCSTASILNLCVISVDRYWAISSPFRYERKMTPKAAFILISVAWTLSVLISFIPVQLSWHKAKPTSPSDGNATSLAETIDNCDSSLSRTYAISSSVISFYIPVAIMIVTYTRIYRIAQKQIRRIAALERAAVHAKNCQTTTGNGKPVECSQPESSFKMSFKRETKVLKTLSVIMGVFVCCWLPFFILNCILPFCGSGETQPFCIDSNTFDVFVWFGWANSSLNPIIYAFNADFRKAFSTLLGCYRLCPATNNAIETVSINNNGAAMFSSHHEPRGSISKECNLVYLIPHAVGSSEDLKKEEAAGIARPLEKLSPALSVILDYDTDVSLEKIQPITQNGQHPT
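Agonism was scored from calcium flux recorded over 180 s (1 read/s) after pintool compound addition, following a 10-cycle baseline. Cells were inducible force-coupled HEK293 TREx D1, plated overnight at 30 C and loaded with no-wash calcium dye.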
TRHR enhancer – qHTS for Small Molecule Agonists and Allosteric Enhancers of Human TRH Receptor: Primary Screen for Enhancers; Thyrotropin-releasing hormone receptor (Homo sapiens), P34981; TRHR cells, fluo-8 calcium fluorescence, EC20 TRH enhancement; enhancement, % at 2 µM; 360,000 compounds, 0.66% hits; AID 493056, 2011; in the data active = enhancement above about 30%; note: 0% is about no effect
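Enhancer read-out: after compound pinning and an initial kinetic agonist-mode read, an EC20 of TRH (10 nM final) was injected and fluo-8 calcium signal (Ex 480/Em 530) followed at 1 s/cycle for 100 cycles in TRHR-expressing cells.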
D1 potentiator – Potentiators of Human D1 Dopamine Receptor: qHTS | HEK293 TREx D1 cells, calcium flux, dopamine EC20 potentiation | 360,000 compounds, 0.036% hits | potentiation, % at 10 µM; in the data active = potentiation above about 30%; note: 0% is about no effect
Epigenetic reg – Quantitative High-Throughput Screen for Regulators of Epigenetic Control. murine LDR cells, GFP reporter derepression, 30 h. AID 1865, 2009. 280,000 compounds, 0.2% hits. Potency, µM (titrated, usually from 53.9 µM), for the others: top-dose GFP activation, actives largely listed as activators; active = well fitted activation curve with a large enough effect; inconclusive = small, poorly fitted or top-dose-only effect; note: potency is the fitted concentration of half-maximal effect; % of control where 0% means no effect; nearly all actives have a fitted effect of over 60% in size
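Murine LDR cells carrying a silenced, genomically integrated CMV-driven GFP reporter were exposed to compound for 30 hours at 37 C. After PBS washes, GFP-positive cells (20–120 um objects) were counted by laser-scanning microplate cytometry.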
D1 antag – Antagonist of Human D 1 Dopamine Receptor: qHTS; AID 504652, 2011; D(1A) dopamine receptor (Homo sapiens), P21728; activity change, negative = inhibition, % at 10 µM; HEK293 TREx D1 cells, calcium flux, dopamine EC80; active compounds read low; 360,000 compounds, 3.2% hits; in the data active = activity change below about -30%; note: % is set by controls: 0 for no effect and ±100 for the full control effect
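Using tetracycline-induced force-coupled D1 Hek293 cells and a calcium dye, signals were followed for 180 s after compound, then for 180 s after EC80 dopamine, to detect inhibitors.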
* marks the source's active call; other numbers are inactive results; ! = not confirmed by another sample; [ ] = another dose, or the depositor's remark. Cut-off read from the data, not from the text of the source, unless noted: active = activation above about 30%; inactive = the rest.

How did COc1cccc2c1C(=O)c1ccc3ccccc3c1C2=O do in these assays?
TRHR ag: 0; D1 agonist: 1; TRHR enhancer: 1; D1 potentiator: -2; Epigenetic reg: 0%; D1 antag: -35*

What do the screens show for `COc1ccccc1-c1nc(NC(C)=O)n[nH]1`?
TRHR ag: 0; D1 agonist: 1; TRHR enhancer: 0; D1 potentiator: 1; Epigenetic reg: 0%; D1 antag: 1

What do the screens show for `CCCCC(=O)N1CCCC(c2nc(-c3cccc(OC)c3)no2)C1` (centres undefined)?
TRHR ag: -1; D1 agonist: 2; TRHR enhancer: 5; D1 potentiator: 2; Epigenetic reg: 0%; D1 antag: -9

What do the screens show for `O=C(COc1ccccc1C(=O)NCc1ccccc1)Nc1ccccc1`?
TRHR ag: 0; D1 agonist: 4; TRHR enhancer: -2; D1 potentiator: -3; D1 antag: -35*

Results for CCn1c(C(=O)Nc2ccc(C)cc2C)cc2sc(Cl)cc21 ?
TRHR ag: 0; D1 agonist: 0; TRHR enhancer: -2; D1 potentiator: -2; Epigenetic reg: 1%; D1 antag: -4

What do the screens show for `COc1cc(/C=C(\C#N)c2nc3ccccc3[nH]2)cc(Cl)c1OCc1ccccc1Cl`?
TRHR ag: 1; D1 agonist: 1; TRHR enhancer: -2; D1 potentiator: -2; Epigenetic reg: 11µM*; D1 antag: 3

How did COc1ccc(NC(=O)c2cccc(NC(=O)c3ccccc3)c2)cc1 do in these assays?
TRHR ag: -2; D1 agonist: 7; TRHR enhancer: 6; D1 potentiator: -3; D1 antag: -18

Results for COc1ccc(-n2c(C)cc(/C=C3\SC(=O)NC3=O)c2C)cc1 ?
TRHR ag: 2; D1 agonist: 5; TRHR enhancer: -3; D1 potentiator: -8; D1 antag: -12

What do the screens show for `CSc1nsc(/C=C/Nc2ccc(C)c(C)c2)c1C#N`?
TRHR ag: -1; D1 agonist: 9; TRHR enhancer: 3; D1 potentiator: -1; Epigenetic reg: 3.5µM*; D1 antag: -8

What do the screens show for `COc1cccc(CNC(=O)c2oc3c(c2C)-c2nn(Cc4cccc(Cl)c4)cc2CC3)c1OC`?
TRHR ag: 0; D1 agonist: -1; TRHR enhancer: 11; D1 potentiator: 2; Epigenetic reg: 0%; D1 antag: 0

How did COc1ccc(Br)cc1CN(C)CC(=O)Nc1ccccc1Cl do in these assays?
TRHR ag: 0; D1 agonist: 4; TRHR enhancer: -6; D1 potentiator: -2; Epigenetic reg: -1%; D1 antag: -8

What do the screens show for `Cc1ccc(N2C(=O)CS(=O)(=O)C23C(=O)N(Cc2ccccc2F)c2ccccc23)cc1Cl` (centres undefined)?
TRHR ag: 1; D1 agonist: 11; TRHR enhancer: 4; D1 potentiator: 0; Epigenetic reg: -1%; D1 antag: 1

How did Cc1cc(C(=O)CSc2nnc3c(Cl)cc(Cl)cn23)c(C)n1C do in these assays?
TRHR ag: 0; D1 agonist: 1; TRHR enhancer: -4; D1 potentiator: 3; Epigenetic reg: -2%; D1 antag: -31*

What do the screens show for `CC1CCN(CC(=O)N2c3ccccc3CC2C)CC1` (centres undefined)?
TRHR ag: -2; D1 agonist: 5; TRHR enhancer: 0; D1 potentiator: -2; Epigenetic reg: -1%; D1 antag: 1

How did CCn1c(SCC(=O)N(C)CC(=O)Nc2ccc(OC)cc2)nnc1-c1ccco1 do in these assays?
TRHR ag: -1; D1 agonist: 1; TRHR enhancer: 38*; D1 potentiator: 1; D1 antag: -24

How did CCc1ccc(CN(C(=O)c2ccc(OC)cc2)C2CCS(=O)(=O)C2)cc1 (centres undefined) do in these assays?
TRHR ag: 0; D1 agonist: 0; TRHR enhancer: 2; D1 potentiator: -6; Epigenetic reg: 2%; D1 antag: -6

Results for O=c1c(O)c(-c2cccs2)oc2ccccc12 ?
TRHR ag: 107*; D1 agonist: 252*; TRHR enhancer: 4; D1 potentiator: 7; Epigenetic reg: -11%; D1 antag: 28

Results for O=C(Cc1cc(=O)[nH][nH]1)N/N=C/C(Cl)=C/c1ccccc1 ?
TRHR ag: 0; D1 agonist: 31*!; TRHR enhancer: 0; D1 potentiator: 2; Epigenetic reg: 1%; D1 antag: 1

Results for CCOC(=O)c1cc(-c2ccc(F)cc2)n(CCC(=O)Nc2ccccc2OC)c1C ?
TRHR ag: 0; D1 agonist: 4; TRHR enhancer: 2; D1 potentiator: -5; Epigenetic reg: 5%; D1 antag: 5

Results for Nc1cnc(-c2ccccc2)nc1Cl ?
TRHR ag: 0; D1 agonist: 0; TRHR enhancer: -2; D1 potentiator: -5; Epigenetic reg: -2%; D1 antag: -39*

How did Cc1ccc2ncc(C(=O)NC(C)c3ccccc3)c(=O)n2c1 (centres undefined) do in these assays?
TRHR ag: -1; D1 agonist: 0; TRHR enhancer: 7; D1 potentiator: -2; Epigenetic reg: 0%; D1 antag: -34*

Results for O=C(COc1cccc(C(F)(F)F)c1)N1CCN(c2ccccc2O)CC1 ?
TRHR ag: 0; D1 agonist: 12; TRHR enhancer: -4; D1 potentiator: -6; Epigenetic reg: 0%; D1 antag: -34*

What do the screens show for `COc1ccc(Cl)cc1NC(=O)COC(=O)CCCN1C(=O)c2ccccc2C1=O`?
TRHR ag: 0; D1 agonist: 6; TRHR enhancer: 2; D1 potentiator: -1; Epigenetic reg: -2%; D1 antag: -33*

Results for Cc1ccnc(NC(=O)COC(=O)C23CC4CC(CC(C4)C2)C3)n1 ?
TRHR ag: 1; D1 agonist: 5; TRHR enhancer: 2; D1 potentiator: -3; Epigenetic reg: 2%; D1 antag: -13

Results for COC(=O)N/N=C/c1cc(N=Nc2ccccc2)ccc1O ?
TRHR ag: 0; D1 agonist: 5; TRHR enhancer: -7; D1 potentiator: -6; Epigenetic reg: 1%; D1 antag: -34*
